Compound activity as filed in PubChem.
A selection: hits, their analogues and other compounds. The true share with any hit is near 2.9%.
PAFAH1B2 inh – blocks human PAF acetylhydrolase 1b catalytic subunit 2. P68402. recombinant PAFAH1B2, FP-rhodamine activity probe, fluorescence polarization. inhibition, % at 3.39 µM. 1.2% of 340,000 active;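 active means inhibition above the mean of all tested compounds plus 3 SD, cut at about 24% in these data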;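 further: 0% = enzyme with DMSO and 100% = wells lacking PAFAH1B2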
LYPLA2 counter – counter-screen for PME1 inhibitors: inhibitors of human LYPLA2; inhibition, % at 5.9 µM; recombinant LYPLA2, FP-Rh probe fluorescence polarization; 0.38% of 320,000 active; O95372;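 active means inhibition above the screen-wide mean plus 3 SD, limit set per campaign, cut at about 26% in these data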;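 further: 0% = LYPLA2 with DMSO and 100% = wells lacking LYPLA2 enzyme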
Target sequence (O95372 whole entry, looked up): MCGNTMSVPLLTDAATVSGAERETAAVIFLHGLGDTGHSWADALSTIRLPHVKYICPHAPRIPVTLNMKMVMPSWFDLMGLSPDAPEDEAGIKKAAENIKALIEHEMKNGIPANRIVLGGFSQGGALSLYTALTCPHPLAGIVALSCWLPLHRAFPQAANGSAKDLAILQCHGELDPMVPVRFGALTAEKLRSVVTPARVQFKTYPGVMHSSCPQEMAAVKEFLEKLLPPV
LYPLA1 counter – LYPLA1 (human) inhibition in PME1 counter-screen; recombinant LYPLA1, FP-Rh probe fluorescence polarization; inhibition, % at 5.9 µM; 0.16% of 320,000 active;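 active means inhibition above the mean of all tested compounds plus 3 SD, set per campaign, cut at about 14% in these data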;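 further: inhibitors block serine hydrolase probe labeling of LYPLA1 so polarization falls; 0% = enzyme with DMSO and 100% = wells lacking LYPLA1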
pPAFAH FP inh – pPAFAH (human) enzyme inhibition; Q13093; recombinant pPAFAH, FP-rhodamine probe fluorescence polarization; inhibition, % at 3.39 µM; 1.5% of 330,000 active; AID 463082;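 active means inhibition above the mean inhibition across the screen plus 3 SD, cut at about 25% in these data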;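 further: inhibitors block binding of the rhodamine activity-based probe so polarization drops; 0% = enzyme with DMSO and 100% = wells lacking pPAFAH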
PAFAH1B3 inh – inhibitors of human PAFAH1B3. Q15102. recombinant PAFAH1B3, FP-rhodamine probe, fluorescence polarization. inhibition, % at 3.39 µM. 0.28% of 340,000 active;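 active means inhibition above the screen-wide average of all tested compounds plus 3 SD, cut at about 25% in these data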;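 further: 0% = enzyme with DMSO only and 100% = wells lacking PAFAH1B3 protein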
Target sequence (Q15102 whole entry, looked up): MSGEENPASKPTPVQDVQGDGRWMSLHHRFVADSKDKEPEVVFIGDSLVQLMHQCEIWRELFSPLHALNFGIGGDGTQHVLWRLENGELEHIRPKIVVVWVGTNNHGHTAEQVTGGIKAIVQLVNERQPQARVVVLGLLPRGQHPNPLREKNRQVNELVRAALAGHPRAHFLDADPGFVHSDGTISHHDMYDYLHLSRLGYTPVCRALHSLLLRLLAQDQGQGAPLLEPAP
PAFAH2 FP inh – PAFAH2 (human) inhibition; Q99487; recombinant PAFAH2, FP-rhodamine activity probe, fluorescence polarization; inhibition, % at 3.39 µM; 0.99% of 340,000 active; AID 492956;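 active means inhibition above the mean over all tested compounds plus 3 SD, cut at about 30% in these data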;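 further: inhibitors block probe labeling of enzyme so polarization drops; 0% = enzyme with DMSO and 100% = wells lacking PAFAH2 protein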
pPAFAH FP conf – confirmation of human plasma PAF acetylhydrolase (pPAFAH) inhibitors | shares compounds with pPAFAH FP inh | recombinant pPAFAH, FP-Rh probe fluorescence polarization | inhibition, % at 3.39 µM | 72% of 2,300 active;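 active means mean inhibition of the triplicate above the hit cutoff set for the earlier primary screen, cut at about 25% in these data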;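 further: 0% = enzyme with DMSO and 100% = wells lacking pPAFAH enzyme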
* marks the source's active call; other numbers are inactive results; x = no result shown.

SMILES	PAFAH1B2 inh	LYPLA2 counter	LYPLA1 counter	pPAFAH FP inh	PAFAH1B3 inh	PAFAH2 FP inh	pPAFAH FP conf
CCCC(=O)NC(c1cccs1)c1cc([N+](=O)[O-])c2cccnc2c1O (stereo unspecified)	2	3	-5	68*	11	14	73*
C#CCNc1cc(C)nc2ncnn12	-1	1	0	51*	-6	8	2
COc1ccc(-c2nnc3n(CCc4ccccc4)c(=O)c4ccccc4n23)cc1OC	-3	1	-4	5	-3	1	x
O=C(CC1SC(N2CCCCC2)=NC1=O)Nc1cccc(C(=O)NCc2ccccc2)c1 (stereo unspecified)	2	x	x	6	-3	-1	x
Cc1ccc(Nc2nnc(SCC(=O)Nc3ncc(S(=O)(=O)c4ccc([N+](=O)[O-])cc4)s3)s2)cc1	7	3	-5	5	0	-11	x
N#C/C(=N\Nc1ccc(Br)cc1)C(=N)N1CCOCC1	-1	3	2	3	10	1	x
COc1ccc(CONc2ncnc3nonc23)cc1[N+](=O)[O-]	5	7	0	4	6	0	x
CCCn1cnc2scc(-c3ccc(OC)cc3)c2c1=O	9	-4	-2	1	0	-4	x
COc1ccc2sc(-c3ccc(N(C)C)cc3)c(C#Cc3cncn3C)c2c1	12	x	x	42*	19	6	38*
O=C(CSc1nc2cc([N+](=O)[O-])ccc2n1-c1ccccc1)NCc1ccc2c(c1)OCO2	-6	-3	1	44*	4	3	37*
COc1ccc(NC(=O)CN(C)C(=O)c2ccc(N3CCCC3)c([N+](=O)[O-])c2)cc1	7	0	2	0	-2	1	x
COc1ccc(S(=O)(=O)c2c(N)n(Cc3ccco3)c3nc4ccccc4nc23)cc1	-2	-8	-6	36*	7	19	9
C[C@@H](NC(=O)c1nc[nH]c1C(=O)N[C@@H](CCCCNC(=O)OC(C)(C)C)C(=O)OC(C)(C)C)c1ccccc1	7	1	-2	35*	8	-1	30*
N#CC1=C(N)C2=CCCC[C@H]2[C@H](c2ccccc2)C1(C#N)C#N	5	5	-1	5	6	8	x
O=C(O)CCNc1cc(N2CCN(C(=O)c3ccco3)CC2)c2noc3c2c1C(=O)c1ccccc1-3	-2	0	3	74*	-8	-16	45*
CCN(CC)CCSc1nc2ccccc2c(=S)n1-c1ccccc1	x	-6	0	0	x	x	x
C/C(=N\NC(=O)c1cc2ccccc2cc1O)c1cc2ccccc2o1	9	-16	-13	41*	8	11	34*
COc1ccccc1NS(=O)(=O)c1cccc(C(=O)NCC2(N(C)C)CCCCC2)c1	5	7	5	-1	2	1	x
O=C(CCN1C(=O)/C(=C\c2ccco2)SC1=S)Nc1ccc(C(=O)O)c(O)c1	1	-6	-8	49*	11	16	15
CCOC(=O)c1cc(C#N)c(SCC(=O)OC)[nH]c1=O	3	1	-4	35*	5	-6	1
CCn1c2ccccc2c2cc(NC(=O)c3ccc(Br)o3)ccc21	0	13	9	42*	3	7	17
O=C(NCc1ccccc1)c1nnc(CS(=O)(=O)c2ccccc2)o1	5	-5	1	63*	-1	7	-2
CCCCNC(=O)COC(=O)c1cc(Br)ccc1Cl	4	-7	1	3	6	16	x
Cc1ccsc1C(=O)OCc1nc2ccsc2c(=O)[nH]1	1	-5	-1	6	5	-1	x
CC(C)=CCc1cc2c(=O)c3c(O)c4c(cc3oc2c(O)c1O)OC(C)C4(C)C (stereo unspecified)	x	-37	-29	67*	x	x	86*
SMILES	PAFAH1B2 inh	LYPLA2 counter	LYPLA1 counter	pPAFAH FP inh	PAFAH1B3 inh	PAFAH2 FP inh	pPAFAH FP conf
O=C(O)COc1ccc(/C=C2/SC(=S)N(Cc3ccccc3)C2=O)cc1	4	-12	-7	54*	9	12	19
Cc1ccc(-c2csc3ncn(Cc4ccc(C(=O)O)cc4)c(=O)c23)cc1C	2	5	-4	1	17	4	x
O=Cc1nc(-c2ccc(Cl)cc2)n2ccccc12	-2	-3	0	71*	-5	4	4
O=C(NNC(=O)c1ccc2ccccc2c1O)Nc1ccc(F)cc1	5	4	1	18	19	-6	x
O=C1NC(=O)/C(=C/c2ccccc2OCc2ccccc2)S1	16	1	-3	3	10	5	x
COc1ccc(-c2ccc3c(c2)S(=O)(=O)c2cccc(C(=O)N4CCN(c5ccc(Cl)cn5)CC4)c2C3=O)cc1OC	5	x	x	36*	-4	62*	49*
COc1cc(/C=C2/C(=O)NN(c3ccc(Cl)c(Cl)c3)C2=O)cc([N+](=O)[O-])c1O	31*	9	9	52*	18	36*	33*
N#C/C(=C\c1ccco1)C(=O)Nc1cccc2ncccc12	0	5	1	0	2	-2	x
N#Cc1c(SCC(=O)Nc2nncs2)sc2c(O)cc(=O)[nH]c12	14	-2	-8	49*	36*	37*	10
Cc1ccc(C(=O)O/N=C(\N)c2ccccc2)c(Cl)c1	3	8	0	-1	4	-2	x
COc1ccccc1N1CCN(C(=O)/C=C/c2ccccc2)CC1	2	9	5	-2	8	17	x
COc1ccc(Cc2nnc(NC(=O)Cc3cccs3)s2)cc1OC	0	-8	-3	36*	10	15	17
O=C(O)c1cc(O)c2c(c1)C(=O)c1cccc(O)c1C2=O	14	-3	0	36*	13	34*	15
O=C(Cc1ccc(S(=O)(=O)N2CCOCC2)s1)Nc1ccc2c(c1)CCC2	3	-2	-4	22	3	-2	x
O=C1CC(=O)N(Cc2ccco2)C(=O)N1	1	-1	2	37*	0	26	5
Nc1c(C(=O)NC2CC2)sc2nc3c(c(-c4ccco4)c12)CC/C3=C/c1ccco1	28*	2	-9	89*	56*	46*	48*
CCN(CCNC(=O)C1CCN(Cc2nc(-c3cccc(Cl)c3)oc2C)CC1)c1ccccc1	4	5	2	7	13	-1	x
O=C(O)c1cc(N=Nc2c(O)ccc3ccccc23)cc(C(=O)O)c1	10	x	x	x	6	-14	x
O=C(COC(=O)c1ccc(NS(=O)(=O)c2cccs2)cc1)NCc1ccco1	3	0	-5	42*	-4	40*	29*
CCCC(=O)OC1CCS(=O)(=O)c2sccc21 (stereo unspecified)	-3	-3	0	7	2	7	x
